Reference: the supplement of paper PMC9254222
The full ranking holds about 1,100 compounds; the median of “Renilla luciferase signal (cell health) relative to plate median” is about 0.97, and the highest 2% start at about 1.6. The list comes from a sample in which the highest values are over-represented; it also holds similar structures and randomly drawn compounds.

Test system: HEK293T (UBE3A T485A transfected, BAR Wnt reporter)
Assay: Renilla luciferase signal (cell health) relative to plate median (fold (linear ratio)); higher = higher Renilla signal
Conditions: 24 h
In short: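 HEK293T cells carrying a transfected BAR firefly luciferase Wnt reporter, TK-Renilla and an expression plasmid were exposed to chemicals at 0.01–100 uM for 24 h, with dosing four hours after transfection. Readout used Dual-Glo luciferase. The firefly/Renilla ratio defined Wnt activity and raw Renilla defined cell health, each median-centred per plate. Figures are means of four biological replicates.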

Row | SMILES | Renilla luciferase signal (concentration: 0.01 uM) | Renilla luciferase signal (concentration: 0.1 uM) | Renilla luciferase signal (concentration: 1 uM) | Renilla luciferase signal (concentration: 10 uM) | Renilla luciferase signal (concentration: 100 uM)
1 | CN(C)NC(=O)CCC(=O)O [Daminozide] | 0.728 | 0.735 | 0.928 | 0.807 | 1.39
2 | C[n+]1ccc(-c2cc[n+](C)cc2)cc1 [Paraquat] | 0.802 | 0.782 | 0.9 | 0.995 | 2.18
3 | O=C([O-])C(F)(F)C(F)(F)C(F)(F)C(F)(F)C(F)(F)C(F)(F)C(F)(F)F.[NH4+] [PFOA, ammonium salt] |  | 0.839 | 0.971 | 0.797 | 0.224
4 | CCCCOC(=O)c1ccccc1C(=O)OCc1ccccc1 [Benzyl butyl phthalate] |  | 1.05 | 1.23 | 1.28 | 1.04
5 | O=C(Nc1ccccc1-c1ccc(Cl)cc1)c1cccnc1Cl [Boscalid] | 0.775 | 0.848 | 0.903 | 0.818 | 1.24
6 | C#CC(C)(C)NC(=O)c1cc(Cl)cc(Cl)c1 [Propyzamide] | 1.38 | 1.2 | 1.12 | 1.09 | 1.72
7 | CC(Cc1ccc(OCC(=O)O)cc1)NCC(O)c1csc(C(F)(F)F)n1 (stereo unspecified) |  | 0.796 | 0.849 | 0.912 | 1.28
8 | OC(c1ccc(Cl)cc1)(c1cncnc1)c1ccccc1Cl (stereo unspecified) [Fenarimol] | 1.21 | 0.875 | 0.953 | 0.942 | 0.199
9 | c1ccc(OP(Oc2ccccc2)Oc2ccccc2)cc1 [Triphenyl phosphite] |  | 1.06 | 1.18 | 1.24 | 1.16
10 | C[Si](Cn1cncn1)(c1ccc(F)cc1)c1ccc(F)cc1 [Flusilazole] | 1.03 | 1.08 | 1.03 | 0.986 | 0.258
11 | COc1cc(-c2ccc(N)c(OC)c2)ccc1N [3,3'-Dimethoxybenzidine] |  | 0.89 | 0.92 | 0.684 | 0.388
12 | CCOC(=O)c1ccccc1C(=O)OCC [Diethyl phthalate] |  | 0.834 | 0.893 | 0.976 | 1.05
13 | Cc1ccn2nc(S(=O)(=O)Nc3c(F)cccc3F)nc2n1 [Flumetsulam] | 0.963 | 1.07 | 0.959 | 1.07 | 1.67
14 | COP(=S)(OC)SCN1C(=O)c2ccccc2C1=O [Phosmet] |  | 0.82 | 0.838 | 0.713 | 0.82
15 | C[N+]1(C)CCCCC1.[Cl-] [Mepiquat chloride] | 1.1 | 1.08 | 1.06 | 1.02 | 1.31
16 | CS(=O)(=O)c1ccc(C(=O)C2C(=O)CCCC2=O)c([N+](=O)[O-])c1 [Mesotrione] | 0.834 | 0.808 | 0.956 | 1.03 | 1.39
17 | CC(C)(C)c1ccccc1O [2-tert-Butylphenol] |  | 0.823 | 0.913 | 0.724 | 0.378
18 | CSC(C)(C)C=NO [Aldicarb oxime] |  | 1.13 | 1.06 | 1.24 | 1.09
19 | CS/C(C)=N/OC(=O)N(C)SN(C)C(=O)O/N=C(\C)SC [Thiodicarb] | 1 | 0.646 | 0.895 | 0.91 | 0.0128
20 | Cc1cnc(C2=NC(=O)C(C)(C(C)C)N2)c(C(=O)O)c1 (stereo unspecified) [Imazapic] | 1.11 | 1.17 | 1.18 | 1.14 | 1.72
21 | CCC(C)(C)c1ccc(O)c(C(C)(C)CC)c1 [2,4-Bis(2-methylbutan-2-yl)phenol] |  | 1.05 | 1.07 | 0.955 | 1.13

Row | SMILES | Renilla luciferase signal (concentration: 0.01 uM) | Renilla luciferase signal (concentration: 0.1 uM) | Renilla luciferase signal (concentration: 1 uM) | Renilla luciferase signal (concentration: 10 uM) | Renilla luciferase signal (concentration: 100 uM)
22 | Cc1cccc(C)c1N [2,6-Dimethylaniline] |  | 0.815 | 0.773 | 0.833 | 0.897
23 | N#Cc1c(Cl)cccc1Cl [Dichlobenil] | 0.873 | 0.853 | 1.03 | 0.992 | 1.96
24 | Brc1ccc(Oc2ccccc2)cc1 [p-Bromodiphenyl ether] |  | 0.896 | 0.914 | 0.837 | 0.987
25 | COP(=O)(OC)OC=C(Cl)Cl [Dichlorvos] | 1.12 | 0.778 | 0.818 | 0.853 | 0.717
26 | Oc1cc(Cl)ccc1Oc1ccc(Cl)cc1Cl [Triclosan] | 0.941 | 0.922 | 0.956 | 0.911 | 0.083
27 | [Na+].[O-][Cl+][O-] [Sodium chlorite] |  | 1.07 | 0.996 | 1.06 | 1.34
28 | CCOP(=S)(OCC)Oc1ccc([N+](=O)[O-])cc1 [Parathion] | 1.03 | 1.13 | 1.04 | 1.11 | 1.36
29 | CO/N=C(/C1=NOCCO1)c1ccccc1Oc1ncnc(Oc2ccccc2Cl)c1F [Fluoxastrobin] | 0.875 | 0.941 | 1.05 | 0.383 | 1.63
30 | N=C(Nc1ccccc1)Nc1ccccc1 [1,3-Diphenylguanidine] |  | 1.03 | 0.989 | 0.895 | 0.887
31 | NCCO.O=C(O)c1nc(Cl)ccc1Cl [Clopyralid-olamine] | 1.41 | 1.18 | 1.06 | 1.2 | 1.53
32 | CCNc1nc(Cl)nc(NC(C)(C)C)n1 [Terbutylazine] |  | 0.934 | 1.02 | 0.978 | 0.981
33 | Cc1ccc([N+](=O)[O-])cc1N [2-Methyl-5-nitroaniline] |  | 1.11 | 1.21 | 1.15 | 0.978
34 | CC(C)N(C(=O)SCC(Cl)=C(Cl)Cl)C(C)C [Tri-allate] | 1.05 | 1.11 | 1.06 | 1.06 | 1.76
35 | COc1cc(OC)nc(Sc2cccc(Cl)c2C(=O)[O-])n1.[Na+] [Pyrithiobac-sodium] | 1.11 | 1.16 | 0.967 | 1.07 | 1.69
36 | Nc1c(Cl)cc([N+](=O)[O-])cc1Cl [Dicloran] | 0.651 | 0.765 | 0.894 | 0.77 | 0.167
37 | COP(=O)(NC(C)=O)SC (stereo unspecified) [Acephate] | 0.777 | 0.825 | 0.95 | 1 | 1.52
38 | CC1COC(Cn2cncn2)(c2ccc(Oc3ccc(Cl)cc3)cc2Cl)O1 (stereo unspecified) [Difenoconazole] | 1.03 | 1.07 | 0.923 | 0.485 | 0.152
39 | Clc1cccc(Cl)c1Cl [1,2,3-Trichlorobenzene] |  | 1.21 | 0.959 | 1.18 | 1.43
40 | CNC(=O)Oc1cccc2c1OC(C)(C)C2 [Carbofuran] |  | 1.05 | 1.01 | 0.953 | 0.523
41 | CC(C)COC(=O)c1ccccc1C(=O)OCC(C)C [Diisobutyl phthalate] |  | 0.825 | 0.827 | 0.867 | 1.01
42 | CCC[CH2][Sn]([Cl])([CH2]CCC)[CH2]CCC [Tributyltin chloride] |  | 0.598 | 0.574 | 0.235 | 0.0217

Row | SMILES | Renilla luciferase signal (concentration: 0.01 uM) | Renilla luciferase signal (concentration: 0.1 uM) | Renilla luciferase signal (concentration: 1 uM) | Renilla luciferase signal (concentration: 10 uM) | Renilla luciferase signal (concentration: 100 uM)
43 | C1CC2OC2CC1C1CO1 (stereo unspecified) [4-Vinyl-1-cyclohexene dioxide] |  | 0.978 | 0.971 | 0.856 | 0.459
44 | Nc1cnn(-c2ccccc2)c(=O)c1Cl [Chloridazon] | 0.928 | 0.982 | 0.916 | 1.1 | 1.34
45 | N#CN [Cyanamide] | 0.837 | 0.715 | 0.775 | 0.84 | 1.25
46 | Cc1nc(N(C)C)nc(OC(=O)N(C)C)c1C [Pirimicarb] | 1.09 | 1.09 | 1.1 | 1.21 | 2.4
47 | Clc1cccc(Cl)c1 [1,3-Dichlorobenzene] |  | 0.976 | 1.06 | 1.08 | 1.26
48 | CC1=NNC(=O)N(/N=C/c2cccnc2)C1 [Pymetrozine] | 0.89 | 0.911 | 0.966 | 0.97 | 1.45
49 | CCC(C)(C)c1ccc(O)cc1 [4-(2-Methylbutan-2-yl)phenol] |  | 0.874 | 0.809 | 0.795 | 0.442
50 | CS(=O)(=O)NC(=O)c1cc(Oc2ccc(C(F)(F)F)cc2Cl)ccc1[N+](=O)[O-] [Fomesafen] |  | 0.998 | 1.11 | 1.03 | 1.19
51 | CCCCSP(=O)(SCCCC)SCCCC [Tribufos] | 1.14 | 0.609 | 0.976 | 0.82 | 0.728
52 | Cc1ccc(/N=C/N(C)/C=N/c2ccc(C)cc2C)c(C)c1 [Amitraz] | 1.29 | 1.17 | 1.06 | 1.21 | 0.0374
53 | Cc1[nH]c(=O)n(C(C)(C)C)c(=O)c1Cl [Terbacil] | 0.884 | 0.706 | 0.903 | 0.738 | 1.53
54 | COc1cc(C=O)cc2c1[C@H](COC(N)=O)[C@]1(OC(C)=O)ON2C[C@H]2[C@@H]1N2C(C)=O |  | 0.566 | 0.0435 | 0.0233 | 0.0248
55 | O=P(Oc1ccccc1)(Oc1ccccc1)Oc1ccccc1 [Triphenyl phosphate] |  | 0.815 | 0.778 | 0.825 | 1.02
56 | Cc1cc(Cc2ccc(N)c(C)c2)ccc1N [4,4'-Methylenebis(2-methylaniline)] |  | 1.07 | 1.1 | 0.902 | 0.647
57 | CCSC(=O)N(CC)C1CCCCC1 [Cycloate] | 0.797 | 0.996 | 0.924 | 1.01 | 1.15
58 | COCCOCCO [Diethylene glycol monomethyl ether] |  | 1.01 | 0.991 | 1.01 | 1.32
59 | NC1=NC(O)C2C3OC4(O)OC(C(O)C2(N1)C4O)C3(O)CO (stereo unspecified) [Tetrodotoxin (TTX)] | 1.02 | 0.976 | 0.904 | 1.03 | 2.57
60 | O=C(O)c1nc(Cl)ccc1Cl [Clopyralid] | 0.962 | 0.828 | 0.985 | 1 | 1.8
61 | CCC(C)(CC)c1cc(NC(=O)c2c(OC)cccc2OC)on1 [Isoxaben] | 0.906 | 0.789 | 0.94 | 0.964 | 0.549
62 | CNC(=O)CSP(=S)(OC)OC [Dimethoate] | 1.22 | 0.985 | 0.987 | 1.12 | 1.67
63 | COc1cc(-c2ccc(N)c(OC)c2)ccc1N.Cl.Cl [3,3'-Dimethoxybenzidine dihydrochloride] |  | 0.847 | 0.823 | 0.799 | 0.158
